Compound activity from PubChem.
A selection: hits, their analogues and other compounds. The true share with any hit is near 10%.
G9a inh – G9a (human) methyltransferase inhibition; Q96KQ7; G9a H3K9 monomethylation, AlphaScreen, 2 h; Potency, µM (doses to about 102 µM), without a hit: at the top dose activity, negative = inhibition, usual class: inhibitors; 8.8% of 350,000 active; AID 504332; also: potency is read from the fitted curve at half-maximal effect; % is scaled to controls: 0 for no effect and ±100 for the full control effect; nearly all actives have a fitted effect of over 75% in size
Target sequence (Q96KQ7 913-1193 limits assumed): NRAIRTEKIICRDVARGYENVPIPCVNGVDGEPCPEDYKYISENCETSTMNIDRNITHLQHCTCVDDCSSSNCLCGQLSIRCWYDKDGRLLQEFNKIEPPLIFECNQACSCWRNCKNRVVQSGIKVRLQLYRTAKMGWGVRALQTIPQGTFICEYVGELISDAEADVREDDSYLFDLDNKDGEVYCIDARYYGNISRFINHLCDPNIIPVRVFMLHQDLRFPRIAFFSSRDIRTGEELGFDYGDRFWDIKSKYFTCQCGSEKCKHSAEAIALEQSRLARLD
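Methyltransferase reactions run at room temperature for 2 h (20 nM enzyme, 500 nM biotin-H3K9 peptide, 20 uM SAM) after a 15 min compound preincubation; product detected by AlphaScreen beads and anti-H3K9me1 antibody.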
JMJD2A Tudor inh – inhibitors of human JMJD2A Tudor domain | Potency, µM (top dose mostly 114 µM), for inactives: at the highest dose activity change, negative = inhibition, actives largely listed as inhibitors | O75164 | 4.4% of 390,000 active | AlphaScreen JMJD2A-Tudor / H3K4me3 peptide binding; also: potency is read from the fitted curve at half-maximal effect; % is scaled to controls: 0 for no effect and ±100 for the full control effect; nearly all actives have a fitted effect of over 50% in size
HP1b binding inh – blocks HP1-beta chromodomain binding to methylated histone tails; P83916; AlphaScreen HP1-beta / biotin-H3K9me3 peptide binding; Potency, µM (series often up to 114 µM), inactives show at the highest dose activity change, negative = inhibition, actives largely listed as inhibitors; 0.56% of 390,000 active; AID 540317; also: potency is read from the fitted curve at half-maximal effect; nearly all actives have a fitted effect of over 70% in size
Target sequence (P83916 whole entry, looked up): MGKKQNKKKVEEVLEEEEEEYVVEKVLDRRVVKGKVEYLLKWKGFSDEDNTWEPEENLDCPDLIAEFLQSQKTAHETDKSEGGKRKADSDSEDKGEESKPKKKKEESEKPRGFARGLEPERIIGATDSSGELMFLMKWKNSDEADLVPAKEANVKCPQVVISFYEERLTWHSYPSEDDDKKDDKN
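AlphaScreen: HP1-beta (50 nM) preformed 30 min with biotin-H3(1-18)K9me3 peptide (50 nM) in PBS pH 7.4, 0.01% Tween-20. Compound added for 30 min at RT, then streptavidin donor/nickel chelate acceptor beads (10 ug/mL) for 30 min.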
BAZ2B inh – BAZ2B (human) inhibition. 4.4% of 360,000 active. Potency, µM (series often up to 114 µM), inactives show at the highest dose activity change, negative = inhibition, most hits filed as inhibitors. AlphaScreen BAZ2B-H3K14Ac peptide displacement. Q9UIF8; also: potency is read from the fitted curve at half-maximal effect; % is scaled to controls: 0 for no effect and ±100 for the full control effect; nearly all actives have a fitted effect of over 60% in size
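BAZ2B 50 nM plus b-H3(5-23)K14Ac 50 nM, PBS pH 7.4/0.01% Tween-20, 30 min RT; compound added (max 110 uM), 30 min RT; streptavidin donor/Ni-chelate acceptor beads 10 ug/mL final, 20 min dark; AlphaScreen read.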
CtBP-E1A blk – blocks the CtBP interaction with E1A; AlphaScreen GST-E1A/His-CtBP binding, 1536-well; active compounds read low; 0.49% of 340,000 active; activity change, % (concentration not given with the values); in the data active = activity change below about -65%; inconclusive = mostly about -30% to -63%; also: % is scaled to controls: 0 for no effect and ±100 for the full control effect
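In 5 uL wells, 23 nL compound meets equimolar GST-E1A and His-CtBP (5X stock 125 nM each) for 2 h, 37 °C. Beads (5X, 50 ug/mL) then 1 h, 37 °C, dark.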
Six1-Eya2 blk – blocks human Six1 binding to Eya2 | AlphaScreen GST-Six1/His-Eya2 binding, biochemical; active compounds read low | Q15475+O00167 | 0.56% of 360,000 active | AID 651725 | activity change, % (no concentration beside the values); in the data active = activity change below about -65%; inconclusive = mostly about -30% to -63%; also: % is scaled to controls: 0 for no effect and ±100 for the full control effect
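Compounds are tested against tagged Six1 and Eya2 proteins bridged by glutathione donor and nickel acceptor beads; after a one-hour incubation at 37 °C without light, AlphaScreen emission is recorded.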
* marks the source's active call; other numbers are inactive results; ! = not confirmed by another sample; [ ] = another dose, or the depositor's remark. Unless noted, calls follow the shape of the dose curve; as a rule, active = well fitted inhibition curve with a large enough effect; inconclusive = small, poorly fitted or top-dose-only effect; inactive = no such curve, though single readings can be large or run the other way.

How did CC(=O)CC(c1ccc2c(c1)OCO2)c1c(O)c2ccccc2oc1=O (centres undefined) do in these assays?
CtBP-E1A blk: -0.4; Six1-Eya2 blk: -0.9

How did CCS(=O)(=O)N1CCN(C2CCC(C)CC2)CC1 (centres undefined) do in these assays?
G9a inh: 5.62µM*; JMJD2A Tudor inh: 6.31µM*; HP1b binding inh: inconclusive; BAZ2B inh: 56.2µM*; CtBP-E1A blk: -28.1; Six1-Eya2 blk: -7.0

How did CCCC[N+]1(C)C2CC(OC(=O)[C@H](CO)c3ccccc3)CC1C1OC12 (some centres undefined) do in these assays?
G9a inh: -11.5%[59 µM]

Results for C[CH2][Hg][S]c1ccccc1C(=O)O ?
G9a inh: inconclusive; JMJD2A Tudor inh: 17.8µM*; HP1b binding inh: inconclusive; CtBP-E1A blk: -17.9; Six1-Eya2 blk: 3.2

How did CCOC(=O)[C@]12Cc3cc(Cl)ccc3[C@H]1N(Cc1ccccc1)C(=O)c1ccccc12 do in these assays?
JMJD2A Tudor inh: -15.2%; HP1b binding inh: 19.1%; CtBP-E1A blk: -0.1; Six1-Eya2 blk: -6.9

What do the screens show for `CCCCCCCCCOc1ccc2[nH]cc(CCN)c2c1`?
G9a inh: 15.8µM*!; BAZ2B inh: 35.5µM*

Results for CC(=O)OCC1=C(C(=O)[O-])N2C(=O)[C@@H](NC(=O)CCC[C@@H](N)C(=O)[O-])[C@H]2SC1.[Zn+2] ?
G9a inh: 14.3%[12.7 µM]

What do the screens show for `OC1(c2ccc(Cl)cc2)CCN(Cc2c[nH]c3ccccc23)CC1`?
G9a inh: 29.6%[59 µM]; JMJD2A Tudor inh: -33.8%; HP1b binding inh: -16.4%; CtBP-E1A blk: -9.7; Six1-Eya2 blk: -19.2

What do the screens show for `CN1C(=O)C(=Cc2ccc(N3CCOCC3)c([N+](=O)[O-])c2)C(=O)N(C)C1=O`?
G9a inh: 35.5µM*; BAZ2B inh: -34.6%

Results for Cc1ccc(C(=O)Nc2ccc(S(=O)(=O)N3CCC(c4nc5ccccc5s4)CC3)cc2)cc1 ?
G9a inh: -28.4%[59 µM]; JMJD2A Tudor inh: -12.9%; HP1b binding inh: 34.4%; BAZ2B inh: inconclusive

What do the screens show for `Cc1ccccc1-n1c(O)c(C(c2ccncc2)c2c(O)n(-c3ccccc3C)c(=O)[nH]c2=O)c(=O)[nH]c1=O`?
G9a inh: 25.1µM*; JMJD2A Tudor inh: -11.2%; HP1b binding inh: 21.8%; BAZ2B inh: inconclusive; CtBP-E1A blk: 12.0; Six1-Eya2 blk: 4.9

Results for Cc1ccc(N2C(=O)NC(=O)/C(=C\c3ccoc3)C2=O)cc1 ?
G9a inh: 44.7µM*; JMJD2A Tudor inh: -18.2%; HP1b binding inh: 16.3%; BAZ2B inh: inconclusive; CtBP-E1A blk: -3.8; Six1-Eya2 blk: -24.7

What do the screens show for `C/C(=C\c1csc(C)n1)[C@@H]1C[C@@H]2O[C@]2(C)CCC[C@H](C)[C@H](O)[C@@H](C)C(=O)C(C)(C)[C@@H](O)CC(=O)O1`?
G9a inh: 6.7%[12.7 µM]

What do the screens show for `Cc1cc(C=C2C(=O)NC(=O)NC2=O)c(C)n1-c1cccnc1`?
G9a inh: -12.8%[12.7 µM]; JMJD2A Tudor inh: -25.0%; HP1b binding inh: 10.5%; BAZ2B inh: -2.3%; CtBP-E1A blk: -2.4; Six1-Eya2 blk: -4.4

How did Cc1cc(Oc2cc(NN3CCCCC3)c([N+](=O)[O-])cc2[N+](=O)[O-])ccc1[N+](=O)[O-] do in these assays?
G9a inh: 7.08µM*; JMJD2A Tudor inh: 17.8µM*; HP1b binding inh: -20.2%; BAZ2B inh: 50.1µM*; CtBP-E1A blk: -22.5; Six1-Eya2 blk: -29.2

Results for CCCc1nc2ccccc2c(=O)n1-c1ccc(OC)cc1 ?
G9a inh: 16.3%[2.33 µM]; JMJD2A Tudor inh: -4.0%; HP1b binding inh: 19.9%; BAZ2B inh: -4.4%; CtBP-E1A blk: -1.4; Six1-Eya2 blk: 5.4

How did Oc1ccc2c3c1O[C@H]1[C@@H](O)CC[C@@]4(O)[C@@H](C2)N(CC2CCC2)CC[C@]314 do in these assays?
G9a inh: -7.1%[59 µM]; JMJD2A Tudor inh: -17.2%; HP1b binding inh: 32.1%; BAZ2B inh: -5.2%; CtBP-E1A blk: 1.8; Six1-Eya2 blk: 2.8

How did Cn1ncc2c(NCc3ccc(F)cc3)ncnc21 do in these assays?
G9a inh: -1.4%[59 µM]; JMJD2A Tudor inh: -29.3%; HP1b binding inh: 67.7%; BAZ2B inh: 0.7%

What do the screens show for `COc1ccc(C=C2C(=O)NC(=S)NC2=O)cc1OC`?
JMJD2A Tudor inh: 22.4µM*; HP1b binding inh: inconclusive; CtBP-E1A blk: -10.2; Six1-Eya2 blk: -8.2

What do the screens show for `CC/C(CC(c1ccccc1)c1c(O)c2ccccc2oc1=O)=N\NC(N)=S` (centres undefined)?
G9a inh: -5.7%[59 µM]; JMJD2A Tudor inh: 3.16µM*; HP1b binding inh: inconclusive; BAZ2B inh: -0.8%; CtBP-E1A blk: -1.5; Six1-Eya2 blk: -7.8

Results for CCCCC/C=C\C=C\[C@H](CCCCCCCC(=O)O)OO ?
G9a inh: 6.7%[59 µM]

What do the screens show for `Oc1cc2c(cc1O)[C@H]1c3ccccc3CNC1CC2` (some centres undefined)?
G9a inh: 0.501µM*

Results for C[N+]1([O-])CCC[C@@H]1c1cccnc1 (some centres undefined) ?
G9a inh: 32.4%[59 µM]

How did O=C(Oc1ccccc1)N1CCC2(CCCN(Cc3nccs3)C2)CC1 do in these assays?
G9a inh: -8.1%[12.7 µM]

How did COc1ccc(CCNCc2ccc(OC)c(OC)c2OC)cc1 do in these assays?
G9a inh: 14.1µM*; JMJD2A Tudor inh: 3.16µM*; HP1b binding inh: inconclusive; BAZ2B inh: 79.4µM*; CtBP-E1A blk: 25.6; Six1-Eya2 blk: 1.7

Results for CCN(CC)Cc1cc(Nc2ccnc3cc(Cl)ccc23)ccc1O ?
G9a inh: inconclusive; JMJD2A Tudor inh: -28.1%; HP1b binding inh: 17.5%; BAZ2B inh: 50.1µM*!; CtBP-E1A blk: -21.9; Six1-Eya2 blk: -5.7
